TMEM16A inh – inhibitors of mouse TMEM16A calcium-activated chloride channel | Q8BHY3 | HEK293 TMEM16A/YFP iodide influx fluorescence, ionomycin | normalized B-score (activity score, 25-100; higher = stronger inhibition) at 10 µM | 1.2% of 310,000 active;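 active = ratio plate-corrected score three or more library SD toward inhibition, starting fluorescence score within five deviations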;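 note: score derived from kinetic fluorescence span divided by baseline fluorescence per well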
KCNK3 block – human KCNK3 channel inhibition, primary screen | CHO-KCNK3 thallium flux, FluxOR fluorescence; hits give low values | 0.84% of 340,000 active | B-score at 10 µM | O14649;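 active = B-score under library mean minus 4 SD, starting fluorescence ratio at most library mean plus 5 SD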;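 note: more negative B-score means stronger inhibition of thallium flux through KCNK3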
Target sequence (O14649 whole entry, looked up): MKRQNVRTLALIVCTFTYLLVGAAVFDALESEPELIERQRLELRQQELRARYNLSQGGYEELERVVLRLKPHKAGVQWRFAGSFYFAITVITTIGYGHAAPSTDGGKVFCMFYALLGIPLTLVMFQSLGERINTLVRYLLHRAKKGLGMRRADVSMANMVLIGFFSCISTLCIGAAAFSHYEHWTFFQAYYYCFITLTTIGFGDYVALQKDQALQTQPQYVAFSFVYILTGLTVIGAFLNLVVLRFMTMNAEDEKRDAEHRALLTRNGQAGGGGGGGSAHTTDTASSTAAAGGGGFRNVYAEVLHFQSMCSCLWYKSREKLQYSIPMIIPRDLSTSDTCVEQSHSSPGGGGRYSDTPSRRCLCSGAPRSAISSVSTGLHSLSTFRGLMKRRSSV
ANO1 activ – activators or potentiators of mouse TMEM16A chloride channel | Q8BHY3 | HEK293 TMEM16A/YFP-H148Q/I152L, iodide quench fluorescence; hits give low values | B-score at 10 µM | 0.3% of 340,000 active | AID 623877;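 active = fluorescence-ratio B-score plate-corrected deviation score at least 3 library SD below zero, with starting fluorescence score within 5 deviations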;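 note: channel opened by trigger with iodide after compound preincubation; score built on the fluorescence ratio of max minus min over baseline; more negative score means more quench and so TMEM16A activation or potentiation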
Kir21 block – Kir2.1 (mouse) channel inhibition | P35561 | HEK293-Kir2.1, FluxOR thallium flux fluorescence; hits give low values | B-score at 10 µM | 0.85% of 310,000 active;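 active = fluorescence ratio B-score at or below minus 3 SD of library scores, with starting-brightness B-score within 2 SD, cut at about -4.2 in these data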;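 note: channel flux triggered by added potassium and thallium sulfate stimulus; B-score of peak minus minimum fluorescence over baseline after thallium stimulus; more negative B-score means stronger Kir2.1 block with less thallium influx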
KCNK9 inh-1 – inhibitors of human KCNK9 two-pore domain potassium channel | Q9NPC2 | HEK293 KCNK9, FluxOR thallium flux fluorescence; hits give low values | B-score at 10 µM | 1.2% of 310,000 active | AID 488922;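 active = ratio B-score over 3 SD below the library mean, with starting fluorescence within 5 SD of its mean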;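 note: negative B-score means less thallium flux so channel inhibition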
hERG inh – blocks human hERG, in counter-screen for Kir2.1 inhibitors | shares compounds with Kir21 block | AID 2236 | 20% of 320 active | inhibition, % at 10 µM | hERG-expressing cells, thallium flux;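 note: host cells are CHO cells stably expressing hERG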
KCNK9 inh-2 – human KCNK9 off-target activity of Kir2.1 blockers. shares compounds with Kir21 block. AID 2329. inhibition, % at 10 µM. KCNK9-expressing cells, ion flux inhibition. 5% of 320 active
Kir2-1 patch inh – inhibitors of mouse Kir2.1 potassium channel | inhibition, % at 25 µM | Kir2.1 cells, automated patch-clamp current inhibition | 71% of 320 active | shares compounds with Kir21 block
KCNK9 inh conf – human KCNK9 inhibitor confirmation. inhibition, % at 10 µM. 43% of 4,900 active. AID 492992. HEK293 KCNK9 cells, FluxOR thallium flux fluorescence. shares compounds with KCNK9 inh-1;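 active = thallium signal inhibited by more than 5 SD of the compound-free buffer control wells, on both duplicate plates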;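 note: 0% = assay buffer control wells without compound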
Kir21 sel – selectivity of KCNK9 modulators against mouse Kir2.1; shares compounds with KCNK9 inh-1; Kir2.1 cells, FluxOR thallium flux fluorescence; inhibition, % at 10 µM; 4% of 4,900 active; AID 492993;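 active = thallium signal drop more than 5 SD beyond the mean of the no-compound control wells, seen in both duplicate plates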;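 note: signal is fluorescence rise after thallium addition divided by baseline fluorescence; plate controls were assay buffer only for no effect and full block by chlorpromazine control for full effect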
HEK293 Tl ctr – second check of KCNK9 modulator effects in non-induced HEK293 cells. FluxOR thallium flux. shares compounds with KCNK9 inh-1. 40% of 4,900 active. inhibition, % at 10 µM. AID 492997;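 active = thallium signal drop beyond 5 SD of the untreated control mean, on both duplicate plates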;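 note: plate controls were buffer only IC0 wells for no effect and SID17386958 at its maximal inhibitory level for full effect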
An asterisk follows results filed as active; i = inactive; · = no result shown. Hits are enriched below; roughly 3.5% of the tested compounds scored in any of these assays. Unless noted, the rule behind the calls is not given here.

SMILES	TMEM16A inh	KCNK3 block	ANO1 activ	Kir21 block	KCNK9 inh-1	KCNK9 inh conf	Kir21 sel	HEK293 Tl ctr	others
CC1=CC(=O)OC2CC3OC4C[C@@H](C)C5OC6CC7O[C@]8(C)C/C=C\C9OC%10CC%11OC(CC(C)C%12OCCO%12)CC(O)[C@]%11(C)OC%10CC9OC8C[C@]7(C)O[C@]6(C)CCC5OC4C[C@]3(C)OC12 (some centres not stated)	·	i	i	·	·	·	·	·
C/C(=N\N1CCCCCC1)c1c(O)n(-c2ccc(Cl)cc2)c(=O)[nH]c1=O	i	i	i	0.14	i	i	i	i
CN1CC(C(=O)c2cccc(C(F)(F)F)c2)C(c2ccc(Cl)cc2)C1 (configuration not stated)	i	i	i	-6.76*	i	·	·	·
CCOC(=O)C1(CCOc2ccccc2)CCN(Cc2cccc(O)c2)CC1	i	i	i	-1.03	i	·	·	·
O=C(Nc1ccc(OC(=O)N2CCCCC2)cc1)N1CCOCC1	i	i	i	0.04	i	·	·	·
Fc1ccc(C2=CCN(C(c3cccs3)c3nnnn3CCc3ccccc3)CC2)cc1 (configuration not stated)	i	i	i	0.83	-14.4*	60.5%*	i	35.5%*
CC(=O)O[C@]1(C)C(=O)OC/C2=C/CN(C)CCC(OC(=O)[C@@](O)(C(C)O)C[C@H]1C)C2=O (some centres not stated)	i	i	i	2.93	i	·	·	·
Fc1ccc(CCNCc2ccccc2Cl)cc1	i	i	i	0.28	i	·	·	·
COC(=O)C1=C(c2ccc(C(C)=O)cc2)C[C@@H]2CC[C@H]1N2C(=O)NCCOc1ccccc1Cl	·	i	i	·	·	·	·	·
COc1ccc(C(=O)C2CN(C)CC2c2ccc(Cl)cc2)cc1 (configuration not stated)	i	i	i	-6.37*	i	·	·	·	hERG inh=51.0%*;KCNK9 inh-2=i;Kir2-1 patch inh=i
Brc1ccc(-[n+]2c(-c3ccccc3)cc(-c3ccccc3)cc2-c2ccccc2)cc1	100*	i	i	-8.37*	-8.27*	64.0%*	58.5%*	i
Cc1ccc(-c2cc(-c3ccc(C)cc3)[n+](-c3ccc(C(=O)O)cc3)c(-c3ccc(C)cc3)c2)cc1	i	i	i	2.07	i	·	·	·
COc1ccc(OC)c(-n2c(O)c(/C=C3\C=Nc4ccccc43)c(=O)[nH]c2=O)c1	i	i	i	-3.46	i	·	·	·
CCCCCSc1cc(OC)c(CCN)cc1OC	i	i	i	-6.23*	i	·	·	·	hERG inh=i;KCNK9 inh-2=i;Kir2-1 patch inh=26.1%*
CCOC(=O)C1(CCc2ccccc2)CCN(Cc2csc(C(C)=O)c2)CC1	i	i	i	-1.65	i	i	i	i
O=C(c1ccco1)c1cn(Cc2ccc(Cl)cc2)c2ccccc12	i	i	i	-1.5	-8.71*	56.5%*	i	37.0%*
C=CCn1c(O)c(C(C)=NCCN2CCCCC2)c(=O)[nH]c1=O	i	i	i	1.29	i	·	·	·
COc1cccc(-n2c(-c3ccoc3)nc3ccccc3c2=O)c1	i	i	i	-0.34	-17.9*	i	i	i
COc1cccc(C2CC3C(=O)C=CC2N3Cc2ccccc2)c1 (configuration not stated)	i	i	i	-3.02	i	i	i	i
COc1cccc(C(=O)C2CN(C)CC2c2ccc(Cl)cc2)c1 (configuration not stated)	i	i	i	-7.11*	i	·	·	·	hERG inh=46.0%*;KCNK9 inh-2=i;Kir2-1 patch inh=25.2%*
Cc1nc(C)c(C(=O)NN=Cc2ccc(N(CCCl)CCCl)cc2)s1	·	i	i	·	·	·	·	·
COc1ccccc1OCCCn1cc(C(=O)c2ccco2)c2ccccc21	i	i	i	-0.15	-9.76*	32.0%*	i	i
COc1ccc(-[n+]2c(-c3ccccc3)cc(-c3ccc(C)cc3)cc2-c2ccccc2)cc1	100*	-8.87*	i	-12.8*	-16.4*	60.5%*	78.0%*	29.5%*
CCOc1ccc(Cl)cc1CNCCc1ccc(F)cc1	i	i	i	-6.41*	i	·	·	·	hERG inh=i;KCNK9 inh-2=i;Kir2-1 patch inh=57.1%*
COC(=O)C1=C(c2cccc(OCc3ccccc3)c2)C[C@@H]2CC[C@H]1N2C(=O)NCc1ccc(Cl)cc1	·	i	i	·	·	·	·	·
SMILES	TMEM16A inh	KCNK3 block	ANO1 activ	Kir21 block	KCNK9 inh-1	KCNK9 inh conf	Kir21 sel	HEK293 Tl ctr	others
CSc1ccc(C(=O)C2CCCN(Cc3cc4ccccc4[nH]3)C2)cc1 (configuration not stated)	25*	i	i	-2	i	i	49.5%*	i
Cn1cccc1/C=C1\C(=O)NC(=O)N(Cc2ccco2)C1=O	·	i	i	1.11	i	·	·	·
COc1cc(CCN)ccc1O	i	i	i	·	·	·	·	·
CCC1(CCC(C)C)C(=O)NC(=S)NC1=O	·	i	i	·	·	·	·	·
Cc1cc(C)n(CCOC(=O)C2C(C=C(Cl)Cl)C2(C)C)n1 (configuration not stated)	i	i	i	-9.84*	i	·	·	·	hERG inh=i;KCNK9 inh-2=i;Kir2-1 patch inh=40.9%*
CCC(=O)OC1CCC2C3CCC4CC(=O)C=CC4(C)C3CCC12C (configuration not stated)	·	i	i	·	·	·	·	·
Cc1ccc(OCCn2cccc2/C=C2/C(=O)NC(=O)N(Cc3ccco3)C2=O)cc1	i	i	i	-1.49	i	i	i	i
CCOC(=O)C1(CCc2ccccc2)CCN(Cc2cccc3c2OCO3)CC1	i	i	i	-0.35	i	·	·	·
COc1ccc(OC)c(CC(=O)N(C)C2CCCN(Cc3ccccc3F)C2)c1 (configuration not stated)	i	i	i	-1.67	i	·	·	·
Cc1cc([N+](=O)[O-])c2ccccc2[n+]1[O-]	i	i	i	-0.54	i	·	·	·
N#CCCn1cc(C(=O)Nc2ccccc2Br)c(-c2ccc([N+](=O)[O-])cc2)n1	i	i	i	-0.9	i	·	·	·
C[C@H]1[C@@H](OS(=O)(=O)O)C[C@@H]2C[C@H]([C@@H](O)c3cc(=O)[nH]c(=O)[nH]3)NC3=NC[C@H]1N32	·	i	i	·	·	·	·	·

From PubChem BioAssay
